DT40 TDP1 no CPT: qHTS for Inhibitors of human tyrosyl-DNA phosphodiesterase 1 (TDP1): qHTS in cells in absence of CPT | Potency, µM (top dose mostly 46.2 µM), for the others: at the highest dose activity change, negative = growth inhibition, hits mostly inhibitors | actives 15% (n = 420,000) | AID 686978, 2013 | DT40 Tdp1-/- hTDP1 cells, no CPT, ATP luminescence, 48 h; also: potency is read from the fitted curve at half-maximal effect; nearly all actives have a fitted effect of over 55% in size
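Stably hTDP1-transfected Tdp1-null chicken DT40 cells were treated with library compounds minus camptothecin and grown for at least 48 hr at 37 °C, after which cellular ATP was quantified by luminescence.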
IL1B secr inh: inhibitors of inflammasome signaling (IL-1 beta secretion); THP-1 LPS/ATP IL-1B secretion, AlphaLISA, 16 h; hits give low values; actives 4.7% (n = 360,000); activity change, % at 57.5 µM; in the data active = activity change below about -50%; inconclusive = mostly about -30% to -49%
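THP-1 cells pretreated 1 hr with compounds (up to 57.5 uM final), then stimulated with LPS (250 ng/mL final) plus ATP (1.25 mM final); secreted IL-1B measured by AlphaLISA after 16 hr, decreased signal indicating inhibition.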
HT1080NT lethal: kills 2HG-producing HT-1080-NT fibrosarcoma cells | HT-1080-NT fibrosarcoma viability, CellTiter-Glo ATP luminescence, 48 h | Potency, µM (series often up to 46.1 µM), for the others: at the highest dose activity, negative = less viability, actives largely listed as cytotoxic | actives 1.6% (n = 360,000) | AID 686970;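 also: NT is the 2HG producing partner of a matched IDH1 knockdown line; potency is read from the fitted curve at half-maximal effect; 0% = DMSO-treated cells and -100% = media-only wells without cells; nearly all actives have a fitted effect of over 55% in size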
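Compounds were tested in concentration-response format on HT-1080-NT cells for 48 hours at 37 degrees C. Cell viability came from CellTiter-Glo luminescence; curves were classified by r2, response magnitude and activity.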
HT1080 IDH1KD tx: kills HT-1080 cells with IDH1 knockdown; HT-1080 IDH1 knockdown viability, ATP luminescence, 48 h; actives 2% (n = 360,000); Potency, µM (highest dose often 46.1 µM), inactives show top-dose activity, negative = toxicity, actives largely listed as cytotoxic;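 also: potency is read from the fitted curve at half-maximal effect; 0% = DMSO wells and -100% = cell-free medium wells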
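Luminescent ATP read-out (CellTiter-Glo, 10 min at room temperature) after 48 h compound exposure at 37 °C gave viability of IDH1-knockdown HT-1080 cells. Activity was normalised to DMSO and cell-free wells, then fitted as concentration-response curves.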
ELG1 DNA repair: blocks ELG1-dependent DNA repair in HEK293T cells; HEK293T ELG1-luciferase reporter, luminescence, 16 h; DNA damage induced by 5-fluorouridine; Potency, µM (series often up to 46.1 µM), inactives show top-dose activity change, negative = inhibition, usual class: inhibitors; actives 2.3% (n = 330,000); also: potency is read from the fitted curve at half-maximal effect; nearly all actives have a fitted effect of over 55% in size
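Reporter activity after DNA damage by 5-fluorouridine is monitored. Compound-treated cells incubate 16 hr at 37 °C, then ONE-Glo is added for 30 min before luminescence reading.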
TDP1 cell CPT: growth inhibition of DT40 Tdp1-/-;hTDP1 cells with camptothecin (screen for TDP1 inhibitors); chicken DT40 Tdp1-/-;hTDP1 cells + 20 nM CPT, ATP luminescence, 48 h; actives 12% (n = 420,000); AID 686979; Potency, µM (highest dose often 46.2 µM), inactives show at the highest dose activity change, negative = growth inhibition, actives largely listed as inhibitors; also: potency is read from the fitted curve at half-maximal effect; nearly all actives have a fitted effect of over 55% in size
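Chicken DT40 Tdp1-/- cells complemented with human TDP1, 400 cells/well, exposed to compounds plus 20 nM camptothecin for at least 48 h at 37 C; viability read as ATP content by CellTiter-Glo luminescence.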
* = called active by the depositor; i = inactive; u = inconclusive; x = no result given; [ ] = dose if it differs, or a comment. Only some compounds are listed: those with a hit (about 19% of all), similar ones and a draw of the others. Unless noted, calls follow the shape of the dose curve; as a rule, active = well fitted curve in the direction sought with a large enough effect; inconclusive = small, poorly fitted or top-dose-only effect, or another doubt; inactive = no such curve, though single readings can be large; an effect the other way counts as inactive or inconclusive. Unless noted, % is scaled to controls: 0 for no effect and ±100 for the full control effect.

SMILES | DT40 TDP1 no CPT | IL1B secr inh | HT1080NT lethal | HT1080 IDH1KD tx | ELG1 DNA repair | TDP1 cell CPT
COc1ccc(C(=O)/C=C2/c3ccccc3CC(C)(C)N2C)cc1 | 5.17µM* | 7.3 | 6.31µM* | 6.31µM* | 20.1% | 5.17µM*
O=[N+]([O-])c1cccc(C2Nc3cccc4cccc(c34)N2)c1 | 20.6µM* | -8.0 | 5.2% | 4.0% | 2.0% | u
CC(C)c1nn2c(=O)cc(COC(=O)c3cccc(NC(=O)COc4ccc(F)cc4)c3)nc2s1 | 20.6µM* | x | x | x | x | 13µM*
COc1ccc(C2c3ccc(O)cc3Oc3ncn4nc(-c5ccccn5)nc4c32)cc1 (stereo not given) | -8.9% | 24.4 | -11.7% | u | u | -13.1%
Cc1ccc(N2C(=O)c3oc4ccccc4c(=O)c3C2c2cccc(O)c2)nc1 (stereo not given) | u | -11.2 | -8.3% | -6.6% | x | 20.6µM*
Nc1cc(N)nc(SCC(=O)Nc2ccc3c(c2)OCO3)n1 | -1.8% | -1.5 | -7.6% | 11.6% | -26.8% | 2.0%
Cc1ccccc1CNC(=O)c1ccc2c(c1)N(Cc1ccccc1)CCS2 | 20.6µM* | x | x | x | x | u
CC(C)NC(=O)N1CC[C@@]2(CCCN(C(=O)Oc3ccccc3)C2)C1 | -6.4% | x | x | x | x | 1.0%
O=C(CSc1ncnc2sccc12)NCc1ccc2c(c1)OCO2 | -0.3% | 11.1 | 6.7% | 15.6% | -1.0% | 1.4%
COc1cc(CCCN2C(N)=NC[C@@H]2Cc2ccc(O)cc2)cc(OC)c1OC | -11.4% | -0.9 | 10.8% | -1.0% | u | -5.1%
CCOC(=O)c1cc2c(ccc3nc(C)c(C)c32)[nH]c1C | -19.2% | 0.0 | -9.2% | -6.8% | -21.6% | -15.0%
O=C(CCNC(=O)Cn1ccc2ccccc2c1=O)NCc1ccccn1 | -4.3% | 0.0 | 0.9% | -0.4% | 3.5% | 16.8%
COc1ccc(OCc2nc(N)nc(Nc3ccccc3OC)n2)cc1 | u | u | 11.9% | 5.5% | 0.3% | -9.1%
COc1ccc(N2CCN(C(=O)COc3ccc(S(=O)(=O)N4CCOCC4)cc3C)CC2)cc1 | 23.1µM* | -2.3 | -7.2% | -12.2% | -1.6% | u
CC(C)(C)CC(C)(C)NC(=S)Nc1ccc(S(=O)(=O)N2CCOCC2)cc1 | u | -70.6* | u | u | -14.3% | u
Cc1c(C(O)CN2CCN(Cc3ccc4c(c3)OCO4)CC2)c2ccccc2n1C (stereo not given) | -29.7% | -10.3 | u | 11.2µM* | u | u
CCOC(=O)c1ccc(N2C(=O)c3[nH]nc(-c4ccccc4)c3C2c2cccs2)cc1 (stereo not given) | 20.6µM* | x | x | x | x | 23.1µM*
C=CCN1C(=O)/C(=C\c2ccc(OC(=O)c3ccco3)c(OC)c2)SC1=S | u | 3.1 | 12.4% | 6.0% | 18.4% | -11.7%
CCCCOc1ccc(/C=N/Nc2cc(N3CCOCC3)nc(C)n2)cc1 | 20.6µM* | 14.3 | 1.1% | -3.1% | u | 18.4µM*
Cc1ccc(C)c(S(=O)(=O)N2CCN(C(=O)Cn3c(=O)cnc4ccccc43)CC2)c1 | -0.8% | 10.9 | -0.3% | 10.2% | -7.4% | -12.8%
COc1cccc(C(=O)N(CN2CCCC2=O)c2ccccc2OC)c1 | -14.9% | 13.6 | -5.8% | 3.6% | -3.7% | -19.4%
COc1cc(C)nc(OCCNC(=O)COc2ccc(Cl)cc2C)n1 | 20.6µM* | -1.6 | 0.5% | -7.3% | -7.5% | 16.4µM*
COc1ccc(Cn2c(SCC(=O)Nc3ccc(OC)cc3)nc3ccccc32)cc1 | u | x | x | x | x | 25.9µM*
COc1ccc(-c2ccc(CN3C(C)C(=O)N(Cc4cn(CCC5OCCO5)nn4)CCS3(=O)=O)cc2)cn1 (stereo not given) | 20.6µM* | 19.7 | -0.8% | -9.3% | x | u
CC(O)Cn1c(N2CCCC2)nc2c1c(=O)[nH]c(=O)n2C (stereo not given) | -6.7% | 1.7 | 14.6% | 13.7% | 9.6% | -1.7%
SMILES | DT40 TDP1 no CPT | IL1B secr inh | HT1080NT lethal | HT1080 IDH1KD tx | ELG1 DNA repair | TDP1 cell CPT
N#CCc1ccc(-c2cccc3nccn23)cc1 | -10.9% | 6.7 | u | 1.5% | x | -13.5%
CCCCCCCCNS(=O)(=O)CCNCCc1ccccc1 | u | u | -2.8% | -6.2% | x | -28.9%
C1CCN2CC3CC(CN4CCCC[C@@H]34)C2C1 (stereo not given in full) | -5.5% | x | x | x | x | 6.6%
Cc1cc(C)cc(NC(=O)CCc2nnc3n(C)c(=O)c4sccc4n23)c1 | -14.7% | x | x | x | x | -15.0%
Cc1ccc2ccccc2c1C(O)c1ncc(-c2ccccc2F)[nH]1 (stereo not given) | -27.4% | 21.2 | -26.3% | -14.1% | x | u
O=S(=O)(NCCCSc1ccccc1)c1ccccc1F | -23.2% | -15.4 | -4.5% | -1.1% | 1.3% | u
CCC(C)(C)C1CCc2[nH]nc(C(=O)O)c2C1 (stereo not given) | 16.1% | 13.5 | -4.0% | 7.4% | -2.0% | 16.0%
COc1ccc(CCC(=O)N2CCN(c3ccc([N+](=O)[O-])cc3)CC2)cc1OC | 14.6µM* | u | 0.4% | -8.7% | u | u
Cc1nn(Cc2cccc(F)c2)c(C)c1NC(=O)c1ccc(COc2ccccc2Cl)cc1 | u | 0.0 | 2µM* | u | u | 14.6µM*
COc1ccc(C(CNC(=O)c2ccc(S(=O)(=O)N3CC(C)CC(C)C3)cc2)N(C)C)cc1 (stereo not given) | 29.1µM* | -52.2* | u | u | u | u
CC(=O)c1cccc(-c2ccnc3c2CC(C(=O)Nc2ccc(Cl)c(C(F)(F)F)c2)O3)c1 (stereo not given) | u | 93.9 | -19.9% | u | x | 20.6µM*
Cc1ccc(C)c(Cn2c3ccccc3c3cnn(CC(=O)NC4CCCCCC4)c(=O)c32)c1 | 13µM* | x | x | x | x | u
CCCc1cc(=O)[nH]c(SCc2nc(-c3ccc(OCC)cc3)no2)n1 | -23.5% | x | x | x | x | -26.3%
CCCCCCC(=O)Nc1nc(C)c(-c2csc(Nc3ccccc3OC)n2)s1 | 20.6µM* | -0.7 | -5.7% | -14.4% | u | u
COc1cccc(NC(=O)CN2C(=O)CSc3ccc(S(=O)(=O)N4CCCCC4)cc32)c1 | u | -23.0 | -20.4% | -11.6% | 0.2% | -17.8%
Cc1ccc2nc(-c3ccc(Cl)cc3)c(Cc3cccc(Cl)c3)n2c1 | u | -11.8 | u | u | x | u
O=C(CCS(=O)(=O)c1ccc(Br)s1)Nc1cc(C(F)(F)F)cc(C(F)(F)F)c1 | 20.6µM* | x | x | x | x | 14.6µM*

High-throughput results: PubChem BioAssay, National Center for Advancing Translational Sciences (NCATS)
